Publication PMC4336329 (PLoS ONE, 2015)
Out of some 310,000 compounds screened, about 14,000 (4.5%) showed an effect of 50% or more. The effect is printed as a negative number. The sample holds strong results, similar compounds and a random draw of the others, so the mix is not that of the screen.

molecular target: human ether-à-go-go-related gene (hERG) potassium channel (human, UniProt Q12809); assay: primary screen, population patch clamp on CHO cells stably expressing hERG; higher = less effect of the substance
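Note: peak tail current of the secondary pulse compared with the same well before compound.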

Chain of human ether-à-go-go-related gene (hERG) potassium channel (Q12809 whole entry, looked up): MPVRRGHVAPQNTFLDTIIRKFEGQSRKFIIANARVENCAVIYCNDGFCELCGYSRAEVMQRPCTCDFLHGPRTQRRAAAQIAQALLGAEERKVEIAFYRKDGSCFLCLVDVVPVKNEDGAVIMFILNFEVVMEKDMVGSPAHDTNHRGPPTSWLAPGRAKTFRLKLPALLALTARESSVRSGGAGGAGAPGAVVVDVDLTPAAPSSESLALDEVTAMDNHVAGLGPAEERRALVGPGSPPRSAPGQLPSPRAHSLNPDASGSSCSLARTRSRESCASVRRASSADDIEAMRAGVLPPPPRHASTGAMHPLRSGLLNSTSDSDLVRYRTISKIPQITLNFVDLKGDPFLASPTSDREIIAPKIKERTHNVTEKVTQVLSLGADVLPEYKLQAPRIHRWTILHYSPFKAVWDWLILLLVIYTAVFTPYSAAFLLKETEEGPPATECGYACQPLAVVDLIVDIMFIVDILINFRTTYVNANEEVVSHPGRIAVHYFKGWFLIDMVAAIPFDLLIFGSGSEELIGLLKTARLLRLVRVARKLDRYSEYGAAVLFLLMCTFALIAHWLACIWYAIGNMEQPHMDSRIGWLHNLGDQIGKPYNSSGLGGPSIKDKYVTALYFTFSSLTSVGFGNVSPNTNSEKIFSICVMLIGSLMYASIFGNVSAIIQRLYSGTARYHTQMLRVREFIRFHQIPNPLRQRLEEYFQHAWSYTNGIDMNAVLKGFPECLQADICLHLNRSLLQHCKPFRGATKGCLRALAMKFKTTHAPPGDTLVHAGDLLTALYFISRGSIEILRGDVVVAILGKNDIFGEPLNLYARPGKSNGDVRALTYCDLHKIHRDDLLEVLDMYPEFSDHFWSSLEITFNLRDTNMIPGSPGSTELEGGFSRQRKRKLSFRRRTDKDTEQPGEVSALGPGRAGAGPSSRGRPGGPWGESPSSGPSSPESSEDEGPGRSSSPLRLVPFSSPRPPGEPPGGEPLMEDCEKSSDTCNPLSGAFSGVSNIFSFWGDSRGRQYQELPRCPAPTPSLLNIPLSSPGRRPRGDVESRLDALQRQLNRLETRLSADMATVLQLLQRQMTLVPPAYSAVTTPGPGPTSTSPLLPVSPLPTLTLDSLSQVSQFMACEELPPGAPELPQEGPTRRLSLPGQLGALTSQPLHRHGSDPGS

| Compound | hERG current change (%, negative = inhibition) at 10uM [%] |
| --- | --- |
| CN(C1CCCCC1)S(=O)(=O)c1ccc2c(c1)c(=O)c(C(=O)NCCCN1CCCC1)cn2C | -25.6 |
| CCC1CCCCN1CCCNC(=O)c1csc2c1CCCCC2 (stereo not drawn) | -56.7 |
| COc1cccc(NC(=O)Nc2cc(C(=O)O)ccc2N2CC3CC(C2)c2cccc(=O)n2C3)c1 (stereo not drawn) | 8.25 |
| CC(=O)Oc1ccc(-c2cc3c(OC(C)=O)cc(OC(C)=O)cc3oc2=O)cc1 | 14.1 |
| CCOC(=O)CN1C(=O)C(O)(CC(=O)c2ccccn2)c2ccccc21 (stereo not drawn) | 14.6 |
| CCc1ccc(NS(=O)(=O)c2ccc3oc(=O)ccc3c2)cc1 | -1.91 |
| CN1/C(=C/C=C(C#N)C#N)C(C)(C)c2ccccc21 | 14.7 |
| O=C(Nn1c(C2CC2)nc2ccccc2c1=O)c1ccco1 | -8.14 |
| CCCCC1C2=C(CC(C)(C)CC2=O)OC2=C1C(=O)CC(C)(C)C2 | -9.48 |
| Clc1ccccc1OCCN1CCC(Cc2ccccc2)CC1.O=C(O)C(=O)O | -73.4 |
| CCOC(=O)c1c(CN(C)C)n(-c2ccccc2)c2cc(Br)c(O)cc12.Cl | -75.8 |
| CCCc1ccc(-c2cc(C(=O)NN3CCOCC3)c3ccccc3n2)cc1 | -3.8 |
| CCOC(=O)N1CCN(C(=O)C2CCN(C(=O)c3cc4sccc4n3CC)CC2)CC1 | -28.8 |
| CC(C)=CCN1CCN(Cc2ccc(Oc3ncccn3)cc2)CC1CCO (stereo not drawn) | 9.1 |
| CC(Oc1ccccc1F)C(=O)NC1CCS(=O)(=O)C1 (stereo not drawn) | 11 |
| N#C/C(=C/c1ccc(-c2cc([N+](=O)[O-])ccc2Cl)o1)C(N)=O | 1.62 |
| Oc1cccc(C2c3[nH]c4ccccc4c3CCN2Cc2ccoc2)c1 (stereo not drawn) | -29.6 |
| O=C(CSc1nnc(NC(=O)c2cccc(Cl)c2)s1)NCC1CCCO1 (stereo not drawn) | 20 |
| CN(C)CCN(C(=O)COc1ccc(Cl)cc1)c1nc2cc3c(cc2s1)OCO3 | -5.52 |
| CC(=O)NCCc1nc2cc(NS(=O)(=O)c3ccc(Cl)cc3)ccc2n1C | 10.4 |
| O=C(Nc1cccnc1Cl)c1cc([N+](=O)[O-])ccc1Cl | 9.09 |
| CN(CC(=O)NCc1cccs1)S(=O)(=O)c1cccc2nsnc12 | 0.981 |
| CC(CC(=O)N(C)c1c(N)n(Cc2ccccc2)c(=O)[nH]c1=O)c1ccccc1 (stereo not drawn) | -23.3 |

| Compound | hERG current change (%, negative = inhibition) at 10uM [%] |
| --- | --- |
| Cl.Nc1nc(N2CCN(c3ccccn3)CC2)nc2ccccc12 | -68.4 |
| O=C(CCCn1c(SCC(=O)NCC2CCCO2)nc2ccccc2c1=O)NCc1ccccc1 (stereo not drawn) | -29.6 |
| O=C(Oc1ccc(F)cc1)c1ccc2c(=O)n3c(nc2c1)CCC3 | -21.6 |
| O=C(Oc1cccc(-n2cnnn2)c1)c1ccco1 | 6.57 |
| CC(C)n1nc(C(=O)NNC(=O)c2ccncc2)c2ccccc2c1=O | 3.56 |
| CCOC(=O)CCCCC(=O)c1[nH]c(=O)[nH]c1C[n+]1ccccc1.[Cl-] | 26.4 |
| O=c1cc(O)c(-c2cccc(C(F)(F)F)c2)c(Cl)[nH]1 | 22.5 |
| CCOc1ccc(-n2c(SCc3cc(=O)oc4cc(C)ccc34)nnc2-c2cccnc2)cc1 | -70.7 |
| Cc1ccc(S(=O)(=O)Nc2ccc(N3CCOCC3)cc2)cc1C | 2.95 |
| CCOc1ccc(NC(=O)c2ccccc2CO)cc1 | 16.2 |
| CCOC(=O)C(Cc1ccccc1)NC(=O)CCCC(=O)c1ccccc1 (stereo not drawn) | 0.911 |
| CCCCn1c(=O)n(Cc2cccc(F)c2)c(=O)c2c1ncn2Cc1ccco1 | -14.7 |
| CSc1nnc(NC(=O)c2nc(S(=O)(=O)Cc3ccccc3)ncc2Cl)s1 | 0.719 |
| O=C1CCN(CCc2ccccc2)CCN1[C@H](COc1ccccc1)c1ccccc1 | -75.9 |
| CCn1cc(C(=O)N2CCCCC2)c(=O)c2cc(S(=O)(=O)N3CCC(C)CC3)ccc21 | -18.4 |
| COCCCNC(=O)c1cccn2c(=O)c3cc4ccccc4cc3nc12 | -42.2 |
| COc1ccc2cc(C)c(SCC(=O)Nc3cc(C)on3)nc2c1 | 6.5 |
| Cc1ccc(NC(=O)C/C(N)=N/OC(=O)Nc2ccc(C)c(Cl)c2)cc1 | 4.56 |
| Cc1cc(N2CCN(C)CC2)nc2ccc(NC(=O)c3ccccc3F)cc12 | -58.4 |
| Cc1cc(C)n(CC(O)Cn2ccc3ccccc32)n1 (stereo not drawn) | -12.5 |
| CCOC(=O)CSc1nc2ccccc2c(=O)n1CC | -14.6 |
| CCn1c(=O)cc(OCC(=O)Nc2ccccc2N2CCN(C)CC2)c2ccccc21 | -58.3 |
| CCOCCCN1C(=O)C2C(C(=O)Nc3ccc(OCC)cc3)C3C=CC2(O3)C1C(=O)NC1CCCCC1 (stereo not drawn) | -72.8 |

| Compound | hERG current change (%, negative = inhibition) at 10uM [%] |
| --- | --- |
| O=C(Nc1ccc(CN2CCOCC2)cc1)c1cc2ccccc2o1 | -50.2 |
| CC(=O)c1c(C)[nH]c(C(=O)COc2ccc3c(C)cc(=O)oc3c2)c1C | 7.54 |
| Cc1ccc(C)c(NC(=O)NNC(=O)c2ccc3ccccc3c2O)c1 | 11.4 |
| Cn1c(O)c(C=Nc2ccccc2-c2ccccc2)c(=O)n(C)c1=O | 4.4 |
| CN(C(=O)CSc1nnnn1-c1ccc(O)cc1)C1CCS(=O)(=O)C1 (stereo not drawn) | 14.8 |
| COc1ccccc1-c1nnc(NC(=O)C(C)Sc2nncn2C)s1 (stereo not drawn) | -1.37 |
| CCN1CCc2nc3ccccc3c(C(=O)Nc3ccc(F)cc3)c2C1 | -74.5 |
| O=C(CN1CCN(C(=O)c2ccccc2)CC1)Nc1cc(S(=O)(=O)N2CCCC2)ccc1Cl | -32.8 |
| Cc1ccc2c(c1)nnn2C1CCN(C(=O)NCc2ccccc2)CC1 | -76.7 |
| O=C(/C=C/c1cccnc1)c1ccc([N+](=O)[O-])cc1 | -42.3 |
| Cc1cc(NS(=O)(=O)c2ccc(NC(=O)CSc3nc4ncc(Br)cc4[nH]3)cc2)nc(C)n1 | 20.8 |
| CC1CCN(S(=O)(=O)c2ccc([N+](=O)[O-])cc2)CC1 | -3.23 |
| COc1ccc(-c2cn(CCC(=O)O)c(-c3ccc(Cl)nc3)n2)cc1 | 9.6 |
| Cc1ccc(C(=O)N/C(=C/c2cccnc2)C(=O)O)cc1 | 8.41 |
| COc1cccc(CCN2CCC(CNS(=O)(=O)c3cc(-c4cc(C)no4)ccc3OC)CC2)c1 | -74.9 |
| Cc1ccccc1CSc1nnc2ccc(-c3ccncc3)nn12 | -20.8 |
| CN(C)c1c(F)cc(-c2nn[nH]n2)cc1F | 12.9 |
| C/C(=N\O)c1ccc2c(c1)OCCO2 | 14.3 |
| Cc1c(Cl)cccc1NC(=S)N1CCN(Cc2ccccc2)CC1 | -3.12 |
| O=P(O)(CCc1ccccc1)CN1CCCCC1 | 10.9 |
| Cc1ccc(N(C)C(=O)n2cnc3ccccc32)cc1 | -1.52 |
| C=CCc1ccccc1OCC(O)CNC (stereo not drawn) | 12 |
| CCS(=O)(=O)N1CCC(C(=O)NCc2cccnc2)CC1 | -11.7 |

| Compound | hERG current change (%, negative = inhibition) at 10uM [%] |
| --- | --- |
| CN(CC(=O)Nc1ccccc1C(=O)N1CCCC1)S(=O)(=O)c1ccc(Cl)cc1 | -22.8 |
| Cc1ccn2c(C(=O)N/N=C\c3ccccc3[N+](=O)[O-])c(C)nc2c1 | -27.2 |
| COc1cccc(OC)c1C(=O)Nc1ccc(N2CCCC2)cc1 | 7.52 |
| CN(C(=O)C(Cl)Cl)C1CC2C=CC1C2 (stereo not drawn) | 5.29 |
| COc1ccc(NC(=O)COC(=O)CNS(=O)(=O)c2ccc(F)c(F)c2F)cc1OC | 21.3 |
| CC(C)n1c(N2CCN(C(=O)c3cccs3)CC2)nc2ccccc21 | -49.2 |
| COC(=O)C(NNc1ccccc1C)(NC(=O)c1ccc(F)cc1)C(F)(F)F (stereo not drawn) | -1.2 |
| CCN1CCc2c(OCC(=O)Nc3ccc4c(c3)OCCO4)cccc2C1=O | 5.28 |
| O=C(c1cc([N+](=O)[O-])ccc1Cl)N1CCN(Cc2ccccc2)CC1 | 4.75 |
| COc1ccc(N(C)C(=O)CCS(=O)(=O)c2cccc3nonc23)c(OC)c1 | 1.11 |
| CCCN1C=CC(=CC=C(C#N)C#N)C=C1 | -3.42 |
| Cc1cccc(Cc2nnc(CCC(=O)N(C)C3CCOC3)o2)c1 (stereo not drawn) | 18.6 |
| COc1ccc(Nc2nc(-c3ccccc3)c3ccccc3n2)cc1 | -5.22 |
| COc1cccc(C(=O)Nc2cc([N+](=O)[O-])ccc2N2CCN(C)CC2)c1 | -71.7 |
| CC(=O)N(CN1C(=O)c2ccccc2C1=O)c1cccc(C)c1 | 4.43 |
| COS(=O)(=O)[O-].C[N+]1(C)CCC(=C(c2ccccc2)c2ccccc2)CC1 | -71 |
| CC(C)C(=O)N1CCN(c2ccccc2NC(=O)c2cccc(Cl)c2)CC1 | -69.6 |
| O=C(NC1CCCCCC1)C1CCN(S(=O)(=O)c2ccc(F)cc2)CC1 | 0.579 |
| Cc1cc(C)cc(C(=O)NCC(=O)OCC(=O)c2c(N)n(C)c(=O)n(C)c2=O)c1 | 17.4 |
| Cc1ccc(C2(C)NC(=O)N(CC(=O)N(Cc3ccccc3)C(C)(C)C)C2=O)cc1 (stereo not drawn) | -1.1 |
| O=C(Nc1ccc2oc(-c3cccnc3)nc2c1)c1ccc2c(c1)OCCO2 | 20.2 |
